The structures appear in SMILES notation. Calls of active or inactive are those of the source. A call without a number means that no potency is given here. Calls come from the whole dose curve.
Potency is the fitted concentration of half-maximal effect.

The target of the experiment is Estrogen receptor (Homo sapiens) (UniProt P03372). Description: qHTS assay to identify small molecule agonists of the estrogen receptor alpha (ER-alpha) signaling pathway in the presence of an antagonist (AID 1259383). Note: nearly all actives have a fitted effect of over 15% in size. Conditions: VM7Luc4E2 cells, ERE-luciferase, +ICI-182,780, 22 h; series mostly up to 92.4 µM. The text has this: National Center for Advancing Translational Sciences [NCATS] NIH Chemical Genomics Center [NCGC] U.S. Environmental Protection Agency [EPA] National Institutes of Environmental Health Sciences [NIEHS] National Toxicology Program [NTP] Assay overview: Estrogen receptor (ER), a member of nuclear hormone receptor plays an important role in development, metabolic homeostasis and reproduction. Two subtypes of ER, ER-alpha and ER-beta, have similar expression patterns with some uniqueness in both types. Endocrine disrupting chemicals (EDCs) and their interactions with steroid hormone receptors like ER causes disruption of normal endocrine function. Therefore, it is important to understand the effect of environmental chemicals in ER signaling pathway. For identifying ER agonists, VM7Luc4E2 cell line has been used in the current assay. VM7Luc4E2 cell line (provided by Denison MS, University of California) endogenously expresses full-length ER-alpha and is stably transfected with a plasmid containing four estrogen responsive elements (ERE) upstream of a luciferase reporter gene. This current screening for measuring luciferase reporter gene activity using VM7Luc4E2 cells against Tox21 10K library collection is a confirmation study on agonist mode screening in presence of ER-antagonist (ICI-182,780) at 10.0nM final concentration.
Estrogen receptor (Homo sapiens), sequence (P03372 whole entry, looked up): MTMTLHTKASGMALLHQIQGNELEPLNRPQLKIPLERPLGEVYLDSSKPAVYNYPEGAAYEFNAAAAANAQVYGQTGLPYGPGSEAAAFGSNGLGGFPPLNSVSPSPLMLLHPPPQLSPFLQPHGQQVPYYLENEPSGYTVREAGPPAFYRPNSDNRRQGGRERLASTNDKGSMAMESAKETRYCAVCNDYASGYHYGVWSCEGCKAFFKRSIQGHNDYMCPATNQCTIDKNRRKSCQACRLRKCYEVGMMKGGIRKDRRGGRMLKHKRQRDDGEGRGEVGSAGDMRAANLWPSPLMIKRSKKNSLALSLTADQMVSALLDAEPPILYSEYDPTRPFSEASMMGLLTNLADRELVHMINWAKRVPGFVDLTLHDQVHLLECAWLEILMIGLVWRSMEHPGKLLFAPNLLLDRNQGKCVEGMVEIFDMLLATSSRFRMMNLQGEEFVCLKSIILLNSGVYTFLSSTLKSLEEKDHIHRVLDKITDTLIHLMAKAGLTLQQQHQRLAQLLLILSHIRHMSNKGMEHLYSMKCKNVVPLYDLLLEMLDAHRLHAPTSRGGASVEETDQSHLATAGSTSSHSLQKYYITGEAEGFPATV
Assay Protocol Summary: VM7Luc4E2 cells were cultured in phenol red free assay medium containing 10% charcoal stripped FBS for 5 days prior to the assay. The cells were dispensed at 4,000 cells in 4uL of assay medium per well into white wall/solid-bottom 1536-well plates (Corning Life Sciences, Corning, NY) using a Multidrop Combi (Thermo Fisher Scientific Inc., Waltham, MA) dispenser. After the assay plates were incubated at 37C and 5% CO2 for 24hr, 1uL of 10.0nM (final concentration) ICI-182,780 or assay buffer was added using two separate tips of Flying Reagent Dispenser (FRD, Aurora Discovery, San Diego, CA). Then 23nL of compounds dissolved in DMSO at 15 concentrations and positive controls or DMSO only was transferred to the assay plates by a Pintool station (Wako, San Diego, CA). The assay plates were incubated at 37C and 5% CO2 for 22hr. For luciferase read, 4uL/well ONE-Glo reagent (Promega Corporation, Madison, WI) was added to each well using FRD and after 30min incubation at room temperature, luminescence signal was measured on ViewLux plate reader (PerkinElmer, Shelton, CT).
For `CCCCCCCCOC(=O)c1ccc(O)cc1`, the Potency is 54.5 µM (active).

Regarding `CCN(Cc1cccnc1)C(=O)c1cccc(Cl)c1[C@]1(C)C(=O)N(Cc2ccc(OC)cc2OC)c2ccc(Cl)cc21`, the Potency result is “inactive”.

With `Cc1ccc(-n2nc(C(C)(C)C)cc2NC(=O)Nc2ccc(OCCN3CCOCC3)c3ccccc23)cc1`, the Potency result is “inactive”.

Turning to `NNc1nc(-c2ccc(N)cc2)cs1`, the Potency result is “inactive”.

Take `Clc1ccc2cc3ccccc3cc2c1`: the Potency entry is “inactive”.

On to `CCC(N)(CO)CO`, for which the Potency result was “inactive”.

In the case of `CS(=O)(=O)CCNCc1ccc(-c2ccc3ncnc(Nc4ccc(OCc5cccc(F)c5)c(Cl)c4)c3c2)o1`, the Potency result is “inactive”.

Regarding `CCCCC(CC)CN=C(N)NC(N)=NCCCCCCN=C(N)NC(N)=NCC(CC)CCCC` (stereo not given), the Potency entry was “inactive”.

Regarding `O=C(Oc1ccccc1)c1ccccc1C(=O)Oc1ccccc1`, the Potency entry was “inactive”.

As for `O=C(Oc1cccc2cccnc12)c1ccccc1`, the Potency entry was “inactive”.

With `Cc1cccc(CN2CCN(C(c3ccccc3)c3ccc(Cl)cc3)CC2)c1` (stereo not given), the Potency result was “inactive”.

Consider `CCCN(CCC)C(=O)C(CCC(=O)OCCCN1CCN(CCOC(=O)Cc2c(C)n(C(=O)c3ccc(Cl)cc3)c3ccc(OC)cc23)CC1)NC(=O)c1ccccc1` (stereo not given), for which the Potency is 11.9 µM (active).

On to `CC1=NC(C)OC1C` (stereo not given), for which the Potency entry was “inactive”.

For `C/C=C1/C(=O)C[C@H]2[C@@H]3CCC4=CC(=O)CC[C@]4(C)[C@H]3CC[C@]12C`, the Potency result was “inactive”.

Turning to `N#CSc1ccc(N)c([N+](=O)[O-])c1`, the Potency entry was “inactive”.

As for `CCCCCCCCCCCCCCCC(=O)OC[C@H](O)[C@H]1OC(=O)C(O)=C1O`, the Potency entry was “inactive”.

For the molecule `COCCCC/C(=N\OCCN)c1ccc(C(F)(F)F)cc1`, the Potency result is “inactive”.

As for `O=C(N/N=C/c1ccccc1O)c1ccncc1`, the Potency result was “inactive”.

Consider `CCCCCCCCCCCCCCCCCC[N+](C)(C)Cc1ccccc1`, for which the Potency entry is “inactive”.

With `ON=C1CCCC1`, the Potency result was “inactive”.

As for `CCCC/C=C/CCCCO`, the Potency entry is “inactive”.

Regarding `Cc1c(C)c2c(c(C)c1O)CCC(C)(COc1ccc(CC3SC(=O)NC3=O)cc1)O2` (stereo not given), the Potency entry was “inactive”.

On to `CCCCCCCC[N+](CCCCCCCC)(CCCCCCCC)CCCCCCCC`, for which the Potency result was “inactive”.

For the molecule `Cc1cc2c(cc1C(F)(F)F)N(C(=O)Nc1ccc(Oc3cccnc3C)nc1)CC2`, the Potency result was “inactive”.

With `O=c1[nH]cnc2nc[nH]c12`, the Potency entry was “inactive”.

With `CCC(C)(C)C1CCCCC1OC(C)=O` (stereo not given), the Potency result is “inactive”.

Take `CN(C)CCCOC1(Cc2ccccc2)CCCCCC1`: the Potency result is “inactive”.

As to `Cc1cc(C2CCCCC2)n(O)c(=O)c1`, the Potency entry was “inactive”.

For the molecule `CN1CCN(CCC(=O)N2c3ccccc3Sc3ccc(C(F)(F)F)cc32)CC1`, the Potency result is “inactive”.

Turning to `Cc1ccc2oc(CN(Cc3ccccc3)C(=O)Nc3c(F)cc(F)cc3F)c(-c3ccc(Cl)cc3)c2c1`, the Potency result is “inactive”.

Regarding `NC(=O)N1C(=O)C(C(=O)c2cc(Cl)cs2)c2cc(F)c(Cl)cc21` (stereo not given), the Potency entry is “inactive”.

`CSc1ccc(C(=O)c2[nH]c(=O)[nH]c2C)cc1`: the Potency entry was “inactive”.

As for `C[C@@H](NCCCc1cccc(C(F)(F)F)c1)c1cccc2ccccc12`, the Potency result is “inactive”.

With `CC(C)(C)C(=O)OCOC(=O)C1N2C(=O)CC2S(=O)(=O)C1(C)C` (stereo not given), the Potency result was “inactive”.

Regarding `CCCCCCCCCCCCCCCC[N+](C)(C)CCN(Cc1ccc(OC)cc1)c1ncccn1`, the Potency result is “inactive”.

Take `CC[C@@]1(O)C(=O)OCc2c1cc1n(c2=O)Cc2c-1nc1ccccc1c2/C=N/OC(C)(C)C`: the Potency result is “inactive”.

Turning to `O=C1CCCc2c1cc1ccc3cccc4ccc2c1c34`, the Potency result is “inactive”.

`CC(=O)S[C@@H]1CC2=CC(=O)CC[C@]2(C)[C@H]2CC[C@@]3(C)[C@@H](CC[C@@]34CCC(=O)O4)[C@H]12`: the Potency entry is “inactive”.

Turning to `O=C1CCCCCN1SSN1CCCCCC1=O`, the Potency entry was “inactive”.

In the case of `Oc1c(Cl)cc(Cl)c2cccnc12`, the Potency result was “inactive”.

The values are drawn from PubChem BioAssay (Tox21).
